Screens: PubChem, National Center for Advancing Translational Sciences (NCATS)
Compounds with a hit are over-represented: about 10% of the library has one in this group of screens.
HP1b binding inh – HP1-beta chromodomain-methylated histone interaction inhibition; P83916; AlphaScreen HP1-beta / biotin-H3K9me3 peptide binding; Potency, µM (titrated, usually from 114 µM), inactives show at the top dose activity change, negative = inhibition, usual class: inhibitors; actives 0.56% (n = 390,000); AID 540317; note: nearly all actives have a fitted effect of over 70% in size
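Compound inhibition of the preformed complex between 50 nM HP1-beta and 50 nM biotinylated H3K9me3 peptide was read by AlphaScreen. Buffer was PBS pH 7.4 with 0.01% Tween-20. Incubations ran 30 min at room temperature, with 10 ug/mL donor/acceptor beads.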
JMJD2A Tudor – JMJD2A Tudor domain (human) inhibition; O75164; actives 4.4% (n = 390,000); AID 504339; AlphaScreen JMJD2A-Tudor / H3K4me3 peptide binding; Potency, µM (highest dose often 114 µM), for the others: at the top dose activity change, negative = inhibition, most hits filed as inhibitors; note: % is set by controls: 0 for no effect and ±100 for the full control effect; nearly all actives have a fitted effect of over 50% in size
G9a inh – blocks human histone lysine methyltransferase G9a | Q96KQ7 | G9a H3K9 monomethylation, AlphaScreen, 2 h | Potency, µM (top dose mostly 102 µM), for the others: top-dose activity, negative = inhibition, actives largely listed as inhibitors | actives 8.8% (n = 350,000); note: % is set by controls: 0 for no effect and ±100 for the full control effect; nearly all actives have a fitted effect of over 75% in size
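Chemiluminescent proximity detection of H3K9 monomethylation, read after 10 min bead incubation in the dark. Reaction: 20 nM G9a, 500 nM biotin-H3K9 peptide, 20 uM SAM cofactor, 2 h, room temperature, following 15 min enzyme-compound preincubation.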
GLS inh – inhibitors of human glutaminase (GLS); O94925; GLS enzymatic activity, qHTS titration; Potency, µM (doses to about 45.5 µM), for the others: at the highest dose activity change, negative = inhibition, hits mostly inhibitors; actives 0.21% (n = 410,000); note: % is set by controls: 0 for no effect and ±100 for the full control effect
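hKGA in 45 mM KH2PO4 (pH 8.2), 0.02% Tween-20 with compound, then 1mM L-Glutamine (stock as added) plus glutamate oxidase/HRP/Amplex red coupling mix. Fluorescence read initially and after 30 min at RT; signal change reflects glutamate formation.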
BAZ2B inh – BAZ2B (human) inhibition; actives 4.4% (n = 360,000); AID 504333; Potency, µM (doses to about 114 µM), inactives show at the top dose activity change, negative = inhibition, actives largely listed as inhibitors; AlphaScreen BAZ2B-H3K14Ac peptide displacement; Q9UIF8; note: % is set by controls: 0 for no effect and ±100 for the full control effect; nearly all actives have a fitted effect of over 60% in size
Target sequence (Q9UIF8 whole entry, looked up): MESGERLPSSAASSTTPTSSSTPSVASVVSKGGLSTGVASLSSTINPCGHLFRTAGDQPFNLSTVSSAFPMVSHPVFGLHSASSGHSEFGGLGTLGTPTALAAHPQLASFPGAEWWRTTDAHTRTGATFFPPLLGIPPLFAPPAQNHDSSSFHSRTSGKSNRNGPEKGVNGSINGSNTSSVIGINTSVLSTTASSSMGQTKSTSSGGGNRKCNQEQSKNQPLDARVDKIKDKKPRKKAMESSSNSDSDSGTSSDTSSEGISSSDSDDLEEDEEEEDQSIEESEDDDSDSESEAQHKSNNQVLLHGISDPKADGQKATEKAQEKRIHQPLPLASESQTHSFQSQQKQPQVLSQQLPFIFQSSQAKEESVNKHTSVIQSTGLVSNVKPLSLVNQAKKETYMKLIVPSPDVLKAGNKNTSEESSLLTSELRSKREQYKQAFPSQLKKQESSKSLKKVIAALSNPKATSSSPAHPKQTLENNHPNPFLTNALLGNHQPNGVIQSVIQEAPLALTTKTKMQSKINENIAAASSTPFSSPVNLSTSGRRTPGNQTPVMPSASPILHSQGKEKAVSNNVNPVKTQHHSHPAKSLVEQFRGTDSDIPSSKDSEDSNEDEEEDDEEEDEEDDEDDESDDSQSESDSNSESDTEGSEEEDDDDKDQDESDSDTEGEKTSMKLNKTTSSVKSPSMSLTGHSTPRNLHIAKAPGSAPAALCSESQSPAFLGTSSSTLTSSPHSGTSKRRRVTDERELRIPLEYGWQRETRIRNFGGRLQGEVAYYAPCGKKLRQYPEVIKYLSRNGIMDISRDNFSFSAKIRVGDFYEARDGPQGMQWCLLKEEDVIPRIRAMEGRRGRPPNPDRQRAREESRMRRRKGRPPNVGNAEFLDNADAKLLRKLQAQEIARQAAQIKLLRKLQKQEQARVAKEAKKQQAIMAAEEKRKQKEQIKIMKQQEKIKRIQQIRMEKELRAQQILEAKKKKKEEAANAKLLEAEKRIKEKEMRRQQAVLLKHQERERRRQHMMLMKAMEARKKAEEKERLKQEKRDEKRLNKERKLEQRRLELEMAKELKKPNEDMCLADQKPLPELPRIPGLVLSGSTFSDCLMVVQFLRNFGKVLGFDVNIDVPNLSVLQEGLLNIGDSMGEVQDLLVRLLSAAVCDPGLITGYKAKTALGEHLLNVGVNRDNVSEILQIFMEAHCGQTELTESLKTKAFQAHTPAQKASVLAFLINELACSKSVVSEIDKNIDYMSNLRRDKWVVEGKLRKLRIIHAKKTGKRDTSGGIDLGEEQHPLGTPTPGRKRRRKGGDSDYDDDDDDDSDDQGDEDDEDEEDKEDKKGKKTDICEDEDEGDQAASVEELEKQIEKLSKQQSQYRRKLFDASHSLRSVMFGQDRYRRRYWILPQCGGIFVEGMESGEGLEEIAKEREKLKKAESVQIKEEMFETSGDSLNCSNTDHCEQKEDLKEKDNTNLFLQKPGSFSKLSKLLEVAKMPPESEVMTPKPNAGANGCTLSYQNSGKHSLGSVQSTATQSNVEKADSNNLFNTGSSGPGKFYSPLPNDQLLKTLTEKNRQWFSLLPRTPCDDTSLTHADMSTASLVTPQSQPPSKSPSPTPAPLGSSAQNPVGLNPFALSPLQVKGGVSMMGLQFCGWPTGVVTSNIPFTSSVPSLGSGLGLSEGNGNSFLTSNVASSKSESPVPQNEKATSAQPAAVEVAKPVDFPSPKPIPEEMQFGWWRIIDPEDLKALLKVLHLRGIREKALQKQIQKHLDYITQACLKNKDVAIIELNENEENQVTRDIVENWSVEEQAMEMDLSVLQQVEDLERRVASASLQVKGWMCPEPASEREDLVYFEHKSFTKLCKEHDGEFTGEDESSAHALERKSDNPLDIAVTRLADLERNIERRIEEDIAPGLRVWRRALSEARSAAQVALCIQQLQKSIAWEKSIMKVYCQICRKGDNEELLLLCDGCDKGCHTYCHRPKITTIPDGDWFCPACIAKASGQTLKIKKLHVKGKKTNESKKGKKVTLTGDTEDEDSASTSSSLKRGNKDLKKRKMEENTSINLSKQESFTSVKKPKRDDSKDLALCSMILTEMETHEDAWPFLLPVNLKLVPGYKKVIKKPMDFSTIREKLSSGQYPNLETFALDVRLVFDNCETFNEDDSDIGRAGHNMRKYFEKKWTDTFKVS
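AlphaScreen displacement of biotin-H3(5-23)K14Ac peptide (50 nM final) from BAZ2B (50 nM final) in PBS pH 7.4, 0.01% Tween-20; complex preformed 30 min RT, then compounds (top 110 uM) 30 min RT, beads 20 min dark.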
Starred values were filed as active, the others as inactive; ? = inconclusive; . = no result given; ! = not confirmed by another sample; [ ] = dose if it differs, or a comment. Calls come from the whole dose curve; as a rule, active = well fitted curve in the direction sought with a large enough effect; inconclusive = small, poorly fitted or top-dose-only effect, or another doubt; inactive = no such curve, though single readings can be large; an effect the other way counts as inactive or inconclusive. Potency is the fitted concentration of half-maximal effect.

SMILES	HP1b binding inh	JMJD2A Tudor	G9a inh	GLS inh	BAZ2B inh
CCOC(=O)c1csc(-c2ccc3c(c2)CCO3)n1	35.4%	4.1%	10.0%	9.1%	-9.9%
CC(=O)/C(N=Nc1ccc(C(=O)O)cc1[N+](=O)[O-])=C(\C)O	20.6%	-17.0%	?	-18.0%	56.2µM*
O=C(NCCc1ccccc1)c1ccc(CSc2nc3cccnc3n2Cc2ccccc2F)cc1	25.1µM*	5.62µM*	2µM*	12.7%	14.1µM*
COc1c(Br)cc(Br)cc1/C=N/n1c(C)nnc1C	?	39.8µM*	-34.1%[12.7 µM]	50.4%	-4.3%
CC(C)c1nnc(SCC(=O)NC(C)(C)C)n1C	36.8%	-2.8%	.	6.7%	6.7%
O=C(Nc1ccccc1C(=O)N1CCOCC1)C1COc2ccccc2O1 (centres undefined)	6.0%	-5.2%	-2.8%[12.7 µM]	-1.3%	-2.9%
COc1cc(C(=O)Oc2c(Sc3ccc(C)cc3)c(C)nn2-c2ccccc2)cc(OC)c1OC	41.9%	-29.4%	14.1µM*	12.3%	-14.6%
CN1CCN(S(=O)(=O)c2cccc(C(=O)Oc3ccc(C(C)(C)C)cc3)c2)CC1	-9.4%	?	50.1µM*	-3.4%	?
Cc1cccc(N(C)C(=O)CN(C)S(=O)(=O)c2ccc3[nH]c4c(c3c2)CCCC4)c1	?	?	11.2µM*	8.0%	?
Cc1nc(C)c(-c2csc(Nc3cccnc3)n2)s1	8.3%	?	0.5%[12.7 µM]	3.8%	?
CC(=O)C1=C(O)C(=O)N(Cc2ccccc2)C1c1ccc(N(C)C)cc1 (centres undefined)	7.0%	?	.	31.9%	-30.6%
COc1cccc(N=Nc2c(=O)[nH]n3c(=O)c4c([nH]c23)CCC4)c1	?	50.1µM*	?	0.4%	44.7µM*
O=C(Nc1ccc(F)c(Cl)c1)c1cccnc1	2.0%	?	?	-20.8%	-1.8%
Cc1ccc(C(C)C)c(OCCNCCc2ccccc2)c1	?	25.1µM*	.	0.4%	?
CCNC(=S)N/N=C(\C)c1ccco1	3.9%	-17.1%	35.5µM*	-5.8%	-12.6%
COc1ccc(/C=N\Nc2ccc([N+](=O)[O-])cc2[N+](=O)[O-])c(C(=O)O)c1OC	?	50.1µM*	25.1µM*	11.9%	-37.7%
O=C(Nc1ccccc1)c1ccsc1	23.7%	5.0%	25.4%[59 µM]	2.2%	3.5%
COc1ccccc1NC(=O)Nc1nn(C)c2cccc(N(C)C)c12	?	?	14.1µM*	?	?
COC(=O)c1c(NC(=O)c2ccc(S(=O)(=O)N3CCCCC3C)cc2)sc2c1CCN(C(C)C)C2 (centres undefined)	71.1%	-29.7%	-17.7%[59 µM]	4.2%	0.1%
CCOc1ccc(C(Nc2cccnc2)c2cc(Cl)c3cccnc3c2O)cc1 (centres undefined)	?	39.8µM*	.	-8.3%	44.7µM*
O=C1S/C(=C/c2ccc(N3CCOCC3)o2)C(=O)N1Cc1ccc(F)cc1	19.4%	89.1µM*	7.94µM*	-27.1%	-33.0%
CCOc1ccc(NC(=O)CCN2C(=O)c3cccc([N+](=O)[O-])c3C2=O)cc1	15.8%	-12.2%	.	-5.5%	-34.8%
O=C(c1cc(-c2ccc(O)cc2)on1)N1CCN(c2ccccc2)CC1	-21.9%	56.2µM*	-4.0%[59 µM]	14.0%	?
O=C(O)c1[nH]c2ccccc2c1C=NCc1ccccc1Cl	28.6%	-11.6%	56.2µM*	3.1%	-12.5%
COC(=O)C1=C(C(=O)OC)C2(OC1c1cccc(F)c1)C(=O)c1ccccc1C2=O (centres undefined)	23.9%	0.0%	25.1µM*	5.4%	0.2%
SMILES	HP1b binding inh	JMJD2A Tudor	G9a inh	GLS inh	BAZ2B inh
Cc1ccc(C(=O)O)cc1NC(=S)NC(=O)c1ccc([N+](=O)[O-])cc1Cl	-5.3%	?	?	-4.8%	-23.7%
CC(C)Sc1ncc(Cl)c(C(=O)Nc2ccc(S(=O)(=O)N(C)c3ccccc3)cc2)n1	0.6%	-33.0%	?	3.0%	-35.1%
COCCN1C(=O)C(O)=C(C(C)=O)C1c1ccc(F)cc1 (centres undefined)	0.6%	39.8µM*	?	2.3%	79.4µM*
CCc1ccc(OCC(=O)NN2Cc3ccccc3C2=N)cc1	20.2%	1.4%	44.7µM*	1.4%	-13.4%
OC1Cc2ccccc2C1Nc1cccc(C(F)(F)F)c1 (centres undefined)	10.3%	-27.1%	.	16.7%	.
Nc1nn2cc(-c3ccc(Br)cc3)nc2c2ccccc12	15.6%	-17.9%	79.4µM*	2.4%	-30.6%
COc1ccccc1C1CCN(Cc2ccccc2Cl)CC1	31.4%	13.9%	-8.5%	1.7%	7.6%
O=S(=O)(NC1CCCCC1N1CCN(c2ccccc2F)CC1)c1ccc(Cl)cc1 (centres undefined)	47.3%	-3.8%	17.3%	2.6%	3.3%
O=C(NC1CCCN(c2ccc(C(F)(F)F)cn2)C1)c1ccncc1 (centres undefined)	23.6%	-9.0%	-0.2%	-1.0%	-3.1%
COc1ccc(Br)cc1/C=N/NC(=O)CNC(=O)/C=C/c1ccccc1	11.8%	-30.4%	3.9%[59 µM]	3.8%	-29.2%
COc1ccc(C2=NN(C(=O)CCC(=O)O)C(c3ccc([N+](=O)[O-])cc3)C2)cc1 (centres undefined)	13.5%	-11.9%	39.8µM*	0.4%	-1.7%
CCCCC/C=C\C/C=C\CCCCCCCC(=O)O	.	.	31.0%[59 µM]	-9.1%	.
O=C(O)CSCc1nc2cccnc2n1C1CCCCC1	-1.1%	?	?	-11.0%	-12.1%
C/C(=C/C#N)Nc1ccc(C)cc1	28.7%	-11.0%	13.1%	16.9%	-17.0%
CC(=O)c1ccc(NC(=O)C2C3C=CC(O3)C2C(=O)O)cc1 (centres undefined)	4.1%	?	?	6.9%	2.3%
O=[N+]([O-])c1ccccc1N/N=C/c1cc2ccccc2nc1Cl	0.7%	?	50.1µM*	3.5%	?
Cn1cccc1-c1cc(C(=O)N/N=C/c2ccc(Cl)cc2)[nH]n1	-27.8%	?	-15.2%	-0.7%	50.1µM*
O=C(c1ccccc1)N1CCN(C2CCCCCC2)CC1	?	3.16µM*	?	14.1%	56.2µM*
COc1ccccc1CNC(=O)CCNS(=O)(=O)c1ccc2[nH]c(=O)oc2c1	1.1%	39.8µM*	-1.8%	1.5%	2.7%
O=C(/C=C/c1ccccc1)C1=C(O)C(=O)N(CCO)C1c1ccccc1[N+](=O)[O-] (centres undefined)	-5.3%[57 µM]	?	44.7µM*	-2.4%	-31.1%
